PubChem BioAssay (NCATS)
Records with an inconclusive call do not appear. Entries that show only a call come without a potency. The source made the active and inactive calls. Calls come from the whole dose curve; as a rule, active = well fitted curve in the direction sought with a large enough effect; inconclusive = small, poorly fitted or top-dose-only effect, or another doubt; inactive = no such curve, though single readings can be large; an effect the other way counts as inactive or inconclusive.

Key:
[1] = Quantitative High-Throughput drug screen in 47 multiple myeloma cell lines against the NCATS MIPE library collection: EJM_DSMZ cell viability assay (AID 1918926; note: nearly all actives have a fitted effect of over 30% in size; note: potency is the fitted concentration of half-maximal effect)
Procedure, shortened: (§1)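 Myeloma cell lines, 500 cells per well, exposed to MIPE 4.0 library compounds for 48 h at 37C, 5% CO2. Viability from ATP by CellTiter-Glo luminescence; normalised to DMSO (100%) and media-only (0%) wells.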

[2] = Quantitative High-Throughput drug screen in 47 multiple myeloma cell lines against the NCATS MIPE library collection: AMO1_DSMZ cell viability assay (AID 1918927; note: nearly all actives have a fitted effect of over 30% in size; note: potency is the fitted concentration of half-maximal effect)
Procedure, shortened: as §1

[3] = Quantitative High-Throughput drug screen in 47 multiple myeloma cell lines against the NCATS MIPE library collection: ARD_JJKsccE7 cell viability assay (AID 1918929; note: potency is the fitted concentration of half-maximal effect)
Procedure, shortened: as §1

[4] = Quantitative High-Throughput drug screen in 47 multiple myeloma cell lines against the NCATS MIPE library collection: Karpas620_DSMZ cell viability assay (AID 1918959); note: nearly all actives have a fitted effect of over 30% in size; note: potency is the fitted concentration of half-maximal effect
Procedure, shortened: (§2)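 CellTiter-Glo luminescence (ATP) after 48 h compound exposure, 37C/5% CO2; 500 cells/well; MIPE 4.0 approved/investigational drugs pinned in; DMSO = 100%, media only = 0% viability.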

[5] = Quantitative High-Throughput drug screen in 47 multiple myeloma cell lines against the NCATS MIPE library collection: Karpas417_ECACC cell viability assay (AID 1918961); details: Karpas417 myeloma viability, CellTiter-Glo ATP luminescence, 48 h; viability (% of DMSO): at 45.8 µM (top of the series) unless noted; note: potency is the fitted concentration of half-maximal effect
Procedure, shortened: (§3)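 Myeloma cells (500 per well) were exposed to MIPE 4.0 compounds by pin transfer and incubated 48 hours at 37C, 5% CO2. Viability was read as ATP by CellTiter-Glo luminescence, normalised to DMSO (100%) and media-only (0%) wells.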

[6] = Quantitative High-Throughput drug screen in 47 multiple myeloma cell lines against the NCATS MIPE library collection: JIM3_ECACC cell viability assay (AID 1918963; note: nearly all actives have a fitted effect of over 35% in size; note: potency is the fitted concentration of half-maximal effect)
Procedure, shortened: as §2

[7] = Quantitative High-Throughput drug screen in 47 multiple myeloma cell lines against the NCATS MIPE library collection: INA6_PLB cell viability assay (AID 1918965; note: nearly all actives have a fitted effect of over 55% in size; note: potency is the fitted concentration of half-maximal effect)
Procedure, shortened: as §3

[8] = Quantitative High-Throughput drug screen in 47 multiple myeloma cell lines against the NCATS MIPE library collection: JJN3_DSMZ cell viability assay (AID 1918966; note: nearly all actives have a fitted effect of over 50% in size; note: potency is the fitted concentration of half-maximal effect)
Procedure, shortened: as §1

[9] = Quantitative High-Throughput drug screen in 47 multiple myeloma cell lines against the NCATS MIPE library collection: KMS27_JCRB cell viability assay (AID 1918970); note: nearly all actives have a fitted effect of over 30% in size; note: potency is the fitted concentration of half-maximal effect
Procedure, shortened: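 CellTiter-Glo luminescence after 48 h drug exposure at 37 °C; 500 cells/well, 1536-well format, pin-tool compound addition; DMSO = 100%, media-only = 0% viability.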

[10] = Quantitative High-Throughput drug screen in 47 multiple myeloma cell lines against the NCATS MIPE library collection: KMS12BM_JCRB cell viability assay (AID 1918971); note: nearly all actives have a fitted effect of over 35% in size; note: potency is the fitted concentration of half-maximal effect
Procedure, shortened: (§4)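 We plated 500 myeloma cells per well, pinned in MIPE 4.0 compounds, and incubated for 48 hours at 37C. ATP was then quantified with CellTiter-Glo, with DMSO and media-only wells defining 100% and 0%.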

[11] = Quantitative High-Throughput drug screen in 47 multiple myeloma cell lines against the NCATS MIPE library collection: KMS12PE_JCRB cell viability assay (AID 1918972); note: nearly all actives have a fitted effect of over 30% in size; note: potency is the fitted concentration of half-maximal effect
Procedure, shortened: as §3

[12] = Quantitative High-Throughput drug screen in 47 multiple myeloma cell lines against the NCATS MIPE library collection: KMS26_JCRB cell viability assay (AID 1918975); note: nearly all actives have a fitted effect of over 45% in size; note: potency is the fitted concentration of half-maximal effect
Procedure, shortened: as §4

[13] = Quantitative High-Throughput drug screen in 47 multiple myeloma cell lines against the NCATS MIPE library collection: ARP1_JJKsccF8 cell viability assay (AID 1918928; note: nearly all actives have a fitted effect of over 40% in size; note: potency is the fitted concentration of half-maximal effect)
Procedure, shortened: (§5)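 Luminescence from CellTiter-Glo, taken after 5 min at room temperature, reports cellular ATP as viability. Cells (500 per well) had been treated 48 h at 37 °C with MIPE 4.0 compounds, scaled between DMSO and medium-only controls.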

[14] = Quantitative High-Throughput drug screen in 47 multiple myeloma cell lines against the NCATS MIPE library collection: KMM1_JCRB cell viability assay (AID 1918960); note: nearly all actives have a fitted effect of over 30% in size; note: potency is the fitted concentration of half-maximal effect
Procedure, shortened: as §5

[15] = Quantitative High-Throughput drug screen in 47 multiple myeloma cell lines against the NCATS MIPE library collection: KHM11_PLB cell viability assay (AID 1918962); note: nearly all actives have a fitted effect of over 35% in size
Procedure, shortened: as §2

[16] = Quantitative High-Throughput drug screen in 47 multiple myeloma cell lines against the NCATS MIPE library collection: JIM1_ECACC cell viability assay (AID 1918964; note: potency is the fitted concentration of half-maximal effect)
Procedure, shortened: as §1

[17] = Quantitative High-Throughput drug screen in 47 multiple myeloma cell lines against the NCATS MIPE library collection: H1112_PLB cell viability assay (AID 1918967; note: nearly all actives have a fitted effect of over 30% in size; note: potency is the fitted concentration of half-maximal effect)
Procedure, shortened: as §1

[18] = Quantitative High-Throughput drug screen in 47 multiple myeloma cell lines against the NCATS MIPE library collection: Karpas25_ECACC cell viability assay (AID 1918968; note: nearly all actives have a fitted effect of over 35% in size; note: potency is the fitted concentration of half-maximal effect)
Procedure, shortened: as §1

[19] = Quantitative High-Throughput drug screen in 47 multiple myeloma cell lines against the NCATS MIPE library collection: KMS20_JCRB cell viability assay (AID 1918973); note: nearly all actives have a fitted effect of over 45% in size; note: potency is the fitted concentration of half-maximal effect
Procedure, shortened: as §1

[20] = Quantitative High-Throughput drug screen in 47 multiple myeloma cell lines against the NCATS MIPE library collection: KMS21BM_JCRB cell viability assay (AID 1918974); details: ATP luminescence, 48 h; viability: at 45.8 µM (top of the series) unless noted; note: potency is the fitted concentration of half-maximal effect
Procedure, shortened: as §1

Row | Structure (SMILES) | Potency [1] | Potency [2] | Potency [3] | Potency [4] | Potency [5] | Potency [6] | Potency [7] | Potency [8] | Potency [9] | Potency [10] | Potency [11] | Potency [12] | Potency [13] | Potency [14] | Potency [15] | Potency [16] | Potency [17] | Potency [18] | Potency [19] | Potency [20]
1 | COc1c(Cl)cc2c([nH]c3cnccc32)c1NC(=O)c1cccnc1C | 3.72 µM (active) | 5.26 µM (active) | 3.32 µM (active) | 18.7 µM (active) | 16.6 µM (active) | inactive | 2.96 µM (active) | 18.7 µM (active) | 11.8 µM (active) | 14.8 µM (active) | 20.9 µM (active) | 13.2 µM (active) | – | – | – | – | – | – | – | –
2 | NC[C@H](O)c1ccc(O)c(O)c1 | inactive | inactive | – | inactive | – | inactive | – | 4.18 µM (active) | inactive | 20.9 µM (active) | inactive | – | inactive | inactive | inactive | inactive | inactive | – | – | –
3 | N=c1nc(N2CCCCC2)cc(N)n1O | inactive | inactive | inactive | inactive | – | inactive | 23.5 µM (active) | – | inactive | – | inactive | – | – | inactive | – | inactive | inactive | 26.4 µM (active) | – | –
4 | CC(c1cc2ccccc2s1)N(O)C(N)=O (centres undefined) | inactive | inactive | inactive | – | – | inactive | inactive | – | inactive | – | inactive | inactive | inactive | inactive | – | inactive | inactive | inactive | inactive | –
5 | CC[C@H](Nc1ncnc2nc[nH]c12)c1nc2cccc(F)c2c(=O)n1-c1ccccc1 | 14.8 µM (active) | inactive | – | inactive | inactive | – | 13.2 µM (active) | 10.5 µM (active) | – | 18.7 µM (active) | – | – | 20.9 µM (active) | inactive | – | – | 2.64 µM (active) | 11.8 µM (active) | – | inactive
6 | CC(C)(C)NCC(O)c1ccc(O)c(CO)c1 (centres undefined) | inactive | inactive | 0.0526 µM (active) | inactive | – | inactive | inactive | – | – | – | inactive | – | – | 0.059 µM (active) | inactive | – | inactive | 0.0418 µM (active) | inactive | inactive
7 | COc1cc2nccc(Oc3ccc(NC(=O)NC4CC4)c(Cl)c3)c2cc1C(N)=O | 2.09 µM (active) | 2.09 µM (active) | – | inactive | inactive | 13.2 µM (active) | 16.6 µM (active) | 1.48 µM (active) | 3.32 µM (active) | 5.9 µM (active) | 0.833 µM (active) | – | 14.8 µM (active) | 3.72 µM (active) | – | – | 2.96 µM (active) | – | 13.2 µM (active) | –
8 | C[C@]12CC[C@H](O)CC1=CC[C@@H]1[C@H]2CC[C@]2(C)C(c3cccnc3)=CC[C@H]12 | inactive | inactive | – | inactive | – | inactive | – | – | inactive | inactive | inactive | inactive | inactive | inactive | – | – | inactive | – | inactive | –
9 | O=C(Nc1nc2ccccc2n1CCN1CCOCC1)c1cccc([N+](=O)[O-])c1 | 4.18 µM (active) | 4.18 µM (active) | 4.18 µM (active) | 7.43 µM (active) | 4.69 µM (active) | inactive | – | 20.9 µM (active) | 7.43 µM (active) | – | – | 29.6 µM (active) | – | 5.26 µM (active) | – | 5.26 µM (active) | inactive | inactive | – | –
10 | c1ccc([C@H]2CN3CCSC3=N2)cc1 | inactive | inactive | – | inactive | – | inactive | – | – | inactive | inactive | – | inactive | inactive | inactive | – | – | – | inactive | – | inactive
11 | CNCc1ccc(-c2[nH]c3cc(F)cc4c3c2CCNC4=O)cc1 | inactive | 8.33 µM (active) | – | inactive | – | – | 23.5 µM (active) | inactive | – | – | inactive | – | inactive | – | – | – | inactive | inactive | – | –
12 | NC(=O)C1CCCc2c1[nH]c1ccc(Cl)cc21 (centres undefined) | inactive | 14.8 µM (active) | – | 18.7 µM (active) | – | – | – | – | – | 1.66 µM (active) | 14.8 µM (active) | – | inactive | – | – | – | inactive | inactive | – | –
13 | CCCS(=O)(=O)Nc1ccc(F)c(C(=O)c2c[nH]c3ncc(Cl)cc23)c1F | inactive | 20.9 µM (active) | 18.7 µM (active) | 20.9 µM (active) | – | 16.6 µM (active) | 2.96 µM (active) | – | – | – | 16.6 µM (active) | inactive | – | 16.6 µM (active) | – | – | 20.9 µM (active) | 14.8 µM (active) | – | –
14 | CS(=O)(=O)Oc1ccc2c(NC(N)=O)c(C(=O)c3ccc(Cl)cc3Cl)oc2c1 | inactive | 9.35 µM (active) | 8.33 µM (active) | 10.5 µM (active) | – | – | 5.26 µM (active) | – | – | inactive | 9.35 µM (active) | inactive | – | – | – | – | 18.7 µM (active) | 4.69 µM (active) | – | 2.35 µM (active)
15 | Cc1ccc(N(CC2=NCCN2)c2cccc(O)c2)cc1 | inactive | 23.5 µM (active) | – | – | – | – | 13.2 µM (active) | – | 16.6 µM (active) | – | – | – | 29.6 µM (active) | – | inactive | – | 26.4 µM (active) | 4.69 µM (active) | inactive | –
